Source: PubChem BioAssay

What was measured:
[1] = test system: Human papillomavirus type 1a protein E7 (residues 44-93); assay: HPV1a E7 fragment binders on microarrays, primary screen, biochemical, small-molecule microarray, residues 44-93, 635 nm fluorescence (AID 1108); settings: small-molecule microarray binding, fluorescence 635 nm; higher = more signal;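 note: E7 fragment applied at 1 µg/mL in TBST for 1 h at 4 C; score combines spot fluorescence with its signal to noise ratio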
[2] = modulators of HCV replicon luciferase signal, primary screen, HCV replication inhibitor project, Huh7 cells, luciferase reporter (AID 1109); settings: 48 h, higher = more signal;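 note: huh7 hepatoma cells harbouring a luciferase neomycin HCV replicon reporter; luciferase luminescence as measure of HCV replicon replication; test concentration not given here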
[3] = target: Left-right determination factor 2 (Homo sapiens) (UniProt O00292); assay: LEFTY2 binders on small-molecule microarrays, primary screen, biochemical, small-molecule microarray, 635 nm fluorescence scan (AID 1110); settings: LEFTY2 binding, higher = more signal
[4] = target: Calmodulin-1 (Homo sapiens) (UniProt P0DP23); assay: CALM1 binders on microarrays, EGTA buffer, profiling panel, biochemical, small-molecule microarray, Cy5-labelled CALM1 (AID 1111); settings: Cy5-CALM1 binding fluorescence, higher = more signal;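 note: labelled calmodulin applied in Tris saline Tween buffer holding calcium plus EGTA and DTT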
[5] = target: Calmodulin-1 (Homo sapiens) (UniProt P0DP23); assay: calcium-bound CALM1 binders on microarrays, profiling panel, artefact control for SMM control-protein annotation, biochemical, small-molecule microarray, Cy5-labelled CALM1, plus calcium (AID 1112); settings: Cy5-CALM1 binding fluorescence, higher = more signal;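 note: score merges spot fluorescence with signal to noise from triplicate slides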
[6] = small-molecule microarray binders of probe aWnt5a, primary screen, biochemical, biotinylated probe, 635/667 nm fluorescence (AID 1113); settings: higher = more signal;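 note: score merges 667 nm fluorescence intensity with signal-to-noise per printed feature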
[7] = small-molecule microarray binders of probe aShh, primary screen, biochemical, biotinylated probe, 635/667 nm fluorescence (AID 1114); settings: higher = more signal;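 note: probe is biotin-labelled aShh protein from a stem cell growth factor screen; measures binding of labelled protein to compounds printed on the slide; score merges feature fluorescence at 667 nm with signal-to-noise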
[8] = small-molecule microarray binders of probe aNog, primary screen, biochemical, biotinylated probe, 635/667 nm fluorescence (AID 1115); settings: higher = more signal;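 note: probe is biotinylated aNog protein used at 0.15 µg/mL for 1 h at 4 C; z-score combines 667 nm fluorescence of each spot with its signal to noise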
[9] = target: Torsin-1A-interacting protein 1 (Homo sapiens) (UniProt Q5JTV8); assay: LAP1 binders from COS7 cell lysate, primary screen, small-molecule microarray, 635/667 nm fluorescence (AID 1116); settings: COS7-hLAP1 lysate binding, 635 nm fluorescence, higher = more signal
[10] = target: Alpha-bungarotoxin (Bungarus multicinctus) (UniProt P60615); assay: alpha-bungarotoxin binders on microarray, profiling panel, artefact control for SMM control protein annotation, biochemical, small-molecule microarray, Alexa647 label, 635/667 nm fluorescence (AID 1117); settings: alpha-BTX-A647 binding fluorescence, higher = more signal
Chain of Alpha-bungarotoxin (Bungarus multicinctus) (P60615 whole entry, looked up): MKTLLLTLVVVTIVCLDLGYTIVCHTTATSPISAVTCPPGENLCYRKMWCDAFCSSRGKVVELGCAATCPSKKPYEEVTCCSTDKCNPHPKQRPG

Chain of Left-right determination factor 2 (Homo sapiens) (O00292 whole entry, looked up): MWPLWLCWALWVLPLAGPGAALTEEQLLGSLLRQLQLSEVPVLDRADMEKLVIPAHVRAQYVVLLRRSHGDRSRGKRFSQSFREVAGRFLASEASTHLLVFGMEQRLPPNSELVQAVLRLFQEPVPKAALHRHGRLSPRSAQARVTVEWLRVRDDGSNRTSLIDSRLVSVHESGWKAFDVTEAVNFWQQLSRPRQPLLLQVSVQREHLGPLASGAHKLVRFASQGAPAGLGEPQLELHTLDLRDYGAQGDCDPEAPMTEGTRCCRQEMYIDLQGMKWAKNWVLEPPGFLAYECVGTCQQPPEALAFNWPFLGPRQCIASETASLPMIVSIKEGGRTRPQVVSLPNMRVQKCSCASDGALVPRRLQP
Chain of Torsin-1A-interacting protein 1 (Homo sapiens) (Q5JTV8 whole entry, looked up): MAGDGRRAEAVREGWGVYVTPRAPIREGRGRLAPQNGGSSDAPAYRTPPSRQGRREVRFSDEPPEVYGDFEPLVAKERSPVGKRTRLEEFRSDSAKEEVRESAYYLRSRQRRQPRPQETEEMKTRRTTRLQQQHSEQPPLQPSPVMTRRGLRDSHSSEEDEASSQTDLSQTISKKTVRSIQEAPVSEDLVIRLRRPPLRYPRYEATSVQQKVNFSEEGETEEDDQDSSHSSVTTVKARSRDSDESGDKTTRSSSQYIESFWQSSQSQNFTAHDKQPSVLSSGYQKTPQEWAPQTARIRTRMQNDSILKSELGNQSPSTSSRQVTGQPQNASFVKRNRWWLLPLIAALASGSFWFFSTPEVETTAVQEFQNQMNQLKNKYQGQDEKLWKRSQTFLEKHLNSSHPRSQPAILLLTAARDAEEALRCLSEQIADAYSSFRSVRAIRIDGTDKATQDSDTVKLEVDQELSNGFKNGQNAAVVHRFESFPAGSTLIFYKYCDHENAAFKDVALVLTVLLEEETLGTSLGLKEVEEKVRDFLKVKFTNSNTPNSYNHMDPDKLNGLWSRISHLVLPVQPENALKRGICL

Compound	composite z-score [1]	z-score [2]	composite z-score [3]	composite z-score [4]	composite z-score [5]	composite z-score [6]	composite z-score [7]	composite z-score [8]	composite z-score [9]	composite z-score [10]
COCCOC(=O)N1C(=O)[C@@]2(c3cc(C#CC4(O)CCCCCC4)ccc31)[C@H](c1ccc(OCCO)cc1)N1[C@H](c3ccccc3)[C@H](c3ccccc3)OC(=O)[C@H]1[C@@H]2C(=O)NC[C@H](O)c1ccccc1	1.44	-2.32	0.358	1.28	0.311	0.0079	-0.0289	0.385	1.26	2.17
CCOC(=O)C[C@H]1[C@H](OC(=O)c2ccc(C(=O)c3ccccc3)cc2)[C@@H](NC(=O)c2ccc(-c3ccccc3)cc2)c2cc(OCCCO)ccc2N1C(=O)c1ccc2ccccc2n1	1.07	-0.91	0.757	-0.299	-0.766	0.0835	-0.317	-0.621	0.249	0.774
CCN1C(=O)[C@H]2[C@H]3[C@H](O)C=CC(=O)[C@@H]3CC[C@H]2C1=O	0.907	0.305	0.503	0.0903	-0.528	-0.126	-0.13	0.0658	0.694	0.45
C#CCCCON=C1C[C@@H](O)[C@@H](O)[C@@H]2[C@@H]3C(=O)N(Cc4ccccc4)C(=O)[C@@H]3CC[C@H]12	0.154	-1.08	0.451	-0.0441	-0.273	-0.154	-0.138	-0.0245	0.28	0.234
COC(=O)CC=C[C@@H](C)[C@@H](C=NO[C@@H](C)c1cc(-c2c(C)cc(C)cc2C)no1)OC	-1.29	-0.378	-0.627	-0.908	-1.48	-0.295	-0.2	0.531	-1.75	-1.11
CC1CC/C=C\[C@H]2OC34C=CCN(C(C)C)C(=O)[C@H]3N(CCCO)C(=O)[C@@H]4C2C(=O)O1 (stereo not given in full)	-0.249	-0.513	-0.523	-1.04	0.271	-0.184	-0.181	-0.0898	0.646	-1.54
CC(CCN1CCc2nc(-c3ccccc3)c(-c3ccccc3)cc2C1)=NOC[C@@H](C)[C@H](OCc1ccccc1)C(C)C	-1.08	-1.77	-0.323	-0.607	0.343	-0.134	-0.304	-0.278	-0.424	1.14
COCCOC(=O)N1C(=O)[C@@]2(c3cc(C#Cc4ccc(OC)cc4)ccc31)[C@H](C(=O)N1CCN(c3ncccn3)CC1)[C@H]1C(=O)O[C@H](c3ccccc3)[C@H](c3ccccc3)N1[C@@H]2c1ccc(OCCO)cc1	1.4	-1.56	0.64	0.766	0.397	0.101	-0.229	1.26	-0.109	0.598
Cc1ccc(F)cc1S(=O)(=O)N[C@@H]1CCN(Cc2ccc(CC(C)C)cc2)C1	0.135	-3.88	-0.185	-0.793	-0.328	-0.23	-0.138	-0.272	0.464	0.0331
C=CC[C@]1(C(=O)NCc2ccccc2)N=C(c2ccc(OCCCO)cc2)O[C@H]1c1ccccc1	1.46	-2.41	-0.778	0.392	-0.483	-0.0944	0.696	0.257	1.62	2.46
CCOC(=O)CCN1C(=O)[C@H]2[C@H]3[C@H](O)[C@H](O)CC(=NNC(=O)OCc4ccc(OC)cc4)[C@@H]3CC[C@H]2C1=O	-0.75	-0.552	0.554	0.715	-0.0636	-0.124	-0.323	-0.118	0.94	1.21
CC(C)(C)N1C(=O)[C@H]2[C@H]3[C@H](O)[C@H](O)CC(=NO[C@@H]4O[C@H](CO)[C@@H](O)[C@H](O)[C@H]4O)[C@@H]3CC[C@H]2C1=O	0.964	-0.105	0.761	-0.448	-1.36	-0.0115	0.111	-0.0144	0	1.28
COc1ccc(O[C@H]2C=C[C@@H](c3ccccc3)O[C@@H]2COC(=O)CCC(C)=NOCC[C@@H]2C=C[C@H](OC(C)=O)[C@@H](COC(C)=O)O2)cc1	-0.119	-1.1	0.347	-1.02	-1.27	0.0495	0.199	0.0301	0.781	-0.0704
CC(C)N1CC=CC23O[C@@H]4C=CCCOC(=O)C4[C@H]2C(=O)N(CCCCCCO)[C@@H]3C1=O (stereo not given in full)	-0.558	-0.845	-1.39	-0.0847	0.749	-0.252	-0.221	0.0432	-0.423	-0.866
O=C1[C@H]2[C@H]3[C@H](O)[C@H](O)CC(=NOCc4ccccc4)[C@H]3CC[C@H]2C(=O)N1c1ccc(F)cc1F	-0.642	0.473	0.349	-0.251	-0.349	-0.123	-0.339	-0.47	-0.273	-0.0546
CC(=O)OC[C@H]1O[C@H](CC=NOC[C@@H](C)[C@H](OCc2ccccc2)C(C)C)C=C[C@@H]1OC(C)=O	0.16	-0.854	0.455	-0.47	-0.499	0.0437	-0.186	-0.526	-0.698	-0.164
CS(=O)(=O)CCOC(=O)C1=CC(CCCO)=CC(c2cccs2)N(Cc2cccc(OC(F)(F)F)c2)C=C1C(=O)OCCS(C)(=O)=O (stereo not given)	0.729	-2.77	-0.224	2.31	1.36	0.055	0.261	-0.0554	1.88	1.6
O=C1[C@H]2[C@H]3[C@H](O)[C@H](O)CC(=NOCc4ccccc4)[C@H]3CC[C@H]2C(=O)N1C[C@@H]1CCCO1	0.536	0.188	0.873	0.0951	-0.223	-0.0685	-0.138	0.0715	0.278	0.0902

Compound	composite z-score [1]	z-score [2]	composite z-score [3]	composite z-score [4]	composite z-score [5]	composite z-score [6]	composite z-score [7]	composite z-score [8]	composite z-score [9]	composite z-score [10]
CN(C)CCCNC(=O)[C@@H]1c2ccccc2C(=O)N(Cc2cc(F)cc(C(F)(F)F)c2)[C@H]1c1ccc(CO)cc1	0.7	-0.734	0.643	0.509	0.0028	-0.103	-0.0904	1.39	0.886	-0.0234
COC(=O)[C@H](C)NC(=O)[C@@H](C)CO	1.25	-0.431	0.5	0.601	-0.369	-0.0445	-0.0035	0.243	0.924	0.855
COC(=O)CC=C[C@H](C)[C@H](CO)NS(=O)(=O)c1ccc(C)cc1	0.144	-0.763	0.703	-0.756	-0.624	-0.124	-0.117	-0.0094	0.729	0.219
C[C@@H]1C=CCC(=O)OC[C@H](C)C(=O)N2CCC[C@H]2C(=O)OC1	0.685	-1.06	0.851	-0.725	-1.26	-0.22	0.0188	0.0419	0.96	-0.285
COCCCNC(=O)[C@@]1(C)c2ccccc2C(=O)N(Cc2ccc(OC(F)(F)F)cc2)[C@H]1c1ccc(CO)cc1	-1.56	-0.302	-0.738	-0.579	0.751	-0.109	-0.2	-0.546	-0.668	-1.16
Cc1cc2c(c(=O)o1)[C@H](O)[C@H]1O[C@H]1C2=O	-1.5	-2.16	0.761	-0.766	-1.38	-0.208	0.0048	-0.359	0.17	0.0658
C[C@H](c1ccccc1)N1C(=O)[C@H]2[C@@H]3C(=CC[C@H]2C1=O)C(=O)[C@H]1O[C@H]1[C@H]3O	-0.546	-4.71	0.429	-0.119	-0.932	-0.0405	0.0402	-0.416	0.326	-0.0114
COC(=O)[C@H](C)NC(=O)CCC1CC(OC(=O)NCCc2ccc(F)cc2)CC2(CCCC(COC(=O)NCCc3ccc(Cl)cc3)O2)O1 (stereo not given in full)	1.29	-0.0845	1.2	0.922	0.232	-0.224	-0.138	-0.299	0.428	0.763
C[C@@H](c1ccccc1)N1C(=O)[C@H]2[C@H]3[C@H](O)[C@H](O)CC(=NOC[C@@H](O)COCc4ccco4)[C@@H]3CC[C@H]2C1=O	-0.856	0.816	-0.433	-0.495	-0.307	-0.124	-0.0863	-0.413	-0.375	0.556
CCOC(=O)CCN1C(=O)[C@H]2[C@H]3[C@H](O)[C@H](O)CC(=O)[C@H]3CC[C@H]2C1=O	0.182	-1.07	0.412	0.0492	-0.375	-0.201	-0.229	-0.201	0.619	0.0323
COc1ccc([Si](C)(C)[C@@H]2[C@@H](CCO)O[C@]3(C(=O)N(Cc4ccc(NC(C)=O)cc4)c4ccccc43)[C@H]2C)cc1	1.43	-5.21	0.621	1.07	0.521	0.0136	0.441	0.715	0.802	1.21
O=C1C[C@]2(c3ccc([N+](=O)[O-])cc3)C(=O)N(CCN3CCOCC3)c3cc(CO)ccc3[C@H]2N1CC12CC3CC(CC(C3)C1)C2	-0.119	-0.544	-1.1	0.846	0.305	-0.0455	-0.0626	-0.345	0.15	1.15
c1ccc(C2NCCc3c2[nH]c2ccccc32)cc1 (stereo not given)	-0.571	-3.13	0.106	-0.387	-0.951	-0.124	-0.147	0.183	0.446	0.128
CC(C)(C)N1C(=O)[C@H]2[C@H]3[C@H](O)[C@H](O)CC(=NOCc4ccccc4)[C@@H]3CC[C@H]2C1=O	0.093	0.656	1.08	-0.266	-0.717	-0.0194	-0.0146	-0.352	0.593	1.19
CCOC(=O)CCN1C(=O)[C@H]2[C@H]3[C@H](O)[C@H](O)CC(=NOC[C@@H](O)COCc4ccco4)[C@H]3CC[C@H]2C1=O	1.11	-2.99	0.622	-0.039	-0.438	-0.152	-0.0769	-0.0446	0.0386	0.351
O=C1C2C=CC(C(O)c3ccc([N+](=O)[O-])cc3)N(Nc3ccc([N+](=O)[O-])cc3)C2C(=O)N1c1ccccc1 (stereo not given)	1.47	-0.74	0.179	2.01	0.757	0.152	0.0796	0.0473	1.3	2.8
CCOC(=O)[C@H](CC(C)C)NC(=O)CCC1CC(OC(=O)NCc2cccc3ccccc23)CC2(CCCC(COC(=O)NCCc3ccccc3OC)O2)O1 (stereo not given in full)	1.38	-1.24	0.488	1.3	0.371	-0.124	-0.214	-0.335	0.607	0.588
